# Assays:
# Assay in all cases: DAPPL (digital affinity profiling via proximity ligation, sequencing); 10 mM Tris-HCl pH 7.5, 50 mM NaCl, 1 mM DTT, 4% glycerol, room temperature, 30 min; GST-TFs on glutathione beads, 16-mer random dsDNA library, 0.1% formaldehyde crosslink after washing; high values mean tight binding
# FEV = target: T1, FEV (Homo sapiens, UniProt Q99581 1-238); conditions: protein: recombinant; tags: N-terminal GST; dsDNA, one strand shown
# T1 sequence: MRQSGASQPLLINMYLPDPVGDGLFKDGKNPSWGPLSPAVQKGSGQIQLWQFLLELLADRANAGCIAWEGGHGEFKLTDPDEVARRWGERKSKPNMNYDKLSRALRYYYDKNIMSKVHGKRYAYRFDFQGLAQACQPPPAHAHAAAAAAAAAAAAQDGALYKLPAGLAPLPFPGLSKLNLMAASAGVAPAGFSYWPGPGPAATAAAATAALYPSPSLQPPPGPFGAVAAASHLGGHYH
# In short: (§1)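 Yeast served to express human transcription factors as GST fusions, which were then captured on glutathione beads and labelled with DNA barcodes. Pooled with a tag-only sample, they were incubated with 200 nmole of a 16-mer random double-stranded DNA library for 30 min at room temperature in Tris/NaCl/DTT/glycerol buffer, washed, crosslinked with 0.1% formaldehyde, ligated by proximity, amplified by PCR and sequenced. Dividing each hexamer's read frequency for a factor by its frequency for the tag-only sample gives the binding signal.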
# ETV5 = ETV5 (Homo sapiens, UniProt P41161 1-510); conditions: protein: recombinant; tags: N-terminal GST; dsDNA, one strand shown
# ETV5, sequence (P41161 whole entry): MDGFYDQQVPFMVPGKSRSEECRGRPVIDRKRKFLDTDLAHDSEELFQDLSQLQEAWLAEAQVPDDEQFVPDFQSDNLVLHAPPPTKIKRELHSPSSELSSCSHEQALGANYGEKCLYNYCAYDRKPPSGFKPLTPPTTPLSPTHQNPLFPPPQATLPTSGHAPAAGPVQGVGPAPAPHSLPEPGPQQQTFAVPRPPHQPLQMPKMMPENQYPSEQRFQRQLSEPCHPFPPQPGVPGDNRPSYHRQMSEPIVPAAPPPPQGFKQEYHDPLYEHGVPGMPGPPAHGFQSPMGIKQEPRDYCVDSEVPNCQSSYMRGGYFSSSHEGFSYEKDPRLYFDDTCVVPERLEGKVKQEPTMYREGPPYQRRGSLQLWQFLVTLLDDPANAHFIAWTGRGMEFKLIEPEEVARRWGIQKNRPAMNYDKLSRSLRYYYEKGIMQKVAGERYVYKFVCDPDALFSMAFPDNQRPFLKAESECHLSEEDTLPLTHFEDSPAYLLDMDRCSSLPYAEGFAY
# In short: as §1
# HSF1 = HSF1 (Homo sapiens, UniProt Q00613 1-529); conditions: protein: recombinant; tags: N-terminal GST; chain copies: 3; dsDNA, one strand shown
# HSF1, sequence (Q00613 whole entry): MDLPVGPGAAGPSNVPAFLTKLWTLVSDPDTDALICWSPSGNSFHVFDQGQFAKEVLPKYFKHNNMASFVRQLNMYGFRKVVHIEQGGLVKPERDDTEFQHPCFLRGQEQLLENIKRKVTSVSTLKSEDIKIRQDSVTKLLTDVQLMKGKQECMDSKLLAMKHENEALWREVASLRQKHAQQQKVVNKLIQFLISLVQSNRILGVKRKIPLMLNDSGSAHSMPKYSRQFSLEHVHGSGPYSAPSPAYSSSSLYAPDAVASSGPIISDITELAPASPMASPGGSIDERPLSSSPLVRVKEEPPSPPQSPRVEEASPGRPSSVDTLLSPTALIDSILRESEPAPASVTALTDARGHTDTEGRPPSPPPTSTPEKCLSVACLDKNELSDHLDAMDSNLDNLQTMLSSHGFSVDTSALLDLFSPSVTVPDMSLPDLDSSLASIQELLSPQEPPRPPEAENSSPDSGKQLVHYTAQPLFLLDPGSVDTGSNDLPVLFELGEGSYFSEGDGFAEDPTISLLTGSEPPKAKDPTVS
# In short: as §1
# SPIC = target: T2, SPIC (Homo sapiens, UniProt Q8N5J4 1-248); conditions: protein: recombinant; tags: N-terminal GST; dsDNA, one strand shown
# T2 sequence: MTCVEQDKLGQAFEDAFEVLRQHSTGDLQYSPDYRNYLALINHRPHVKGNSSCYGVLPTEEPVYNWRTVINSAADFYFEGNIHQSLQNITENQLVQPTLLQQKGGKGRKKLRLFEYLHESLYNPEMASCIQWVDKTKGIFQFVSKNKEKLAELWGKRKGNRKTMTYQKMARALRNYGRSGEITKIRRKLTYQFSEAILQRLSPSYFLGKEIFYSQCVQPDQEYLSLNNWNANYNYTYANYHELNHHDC
# In short: as §1
# ELF4 = ELF4 (Homo sapiens, UniProt Q99607 1-663); conditions: protein: recombinant; tags: N-terminal GST; dsDNA, one strand shown
# ELF4, sequence (Q99607 whole entry): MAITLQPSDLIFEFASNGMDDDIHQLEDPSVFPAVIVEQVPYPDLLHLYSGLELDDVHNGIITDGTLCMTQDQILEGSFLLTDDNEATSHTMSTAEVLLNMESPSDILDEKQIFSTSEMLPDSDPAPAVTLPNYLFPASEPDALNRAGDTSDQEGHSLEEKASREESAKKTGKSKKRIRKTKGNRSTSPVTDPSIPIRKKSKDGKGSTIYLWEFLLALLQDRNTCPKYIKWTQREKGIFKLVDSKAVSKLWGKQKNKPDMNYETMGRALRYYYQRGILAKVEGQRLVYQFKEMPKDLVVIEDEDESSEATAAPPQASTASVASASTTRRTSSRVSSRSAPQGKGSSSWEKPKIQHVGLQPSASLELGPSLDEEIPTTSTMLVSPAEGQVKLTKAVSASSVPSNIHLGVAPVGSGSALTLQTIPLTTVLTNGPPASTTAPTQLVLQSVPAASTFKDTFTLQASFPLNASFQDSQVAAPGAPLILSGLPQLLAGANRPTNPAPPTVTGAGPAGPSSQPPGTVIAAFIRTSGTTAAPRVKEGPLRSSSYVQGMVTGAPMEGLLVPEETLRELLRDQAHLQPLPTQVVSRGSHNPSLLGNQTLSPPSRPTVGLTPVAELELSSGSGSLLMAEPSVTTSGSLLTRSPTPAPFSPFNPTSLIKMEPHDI
# In short: as §1
# ELK4 = target: T3, ELK4 (Homo sapiens, UniProt P28324-2 1-405); conditions: protein: recombinant; tags: N-terminal GST; dsDNA, one strand shown
# T3 sequence: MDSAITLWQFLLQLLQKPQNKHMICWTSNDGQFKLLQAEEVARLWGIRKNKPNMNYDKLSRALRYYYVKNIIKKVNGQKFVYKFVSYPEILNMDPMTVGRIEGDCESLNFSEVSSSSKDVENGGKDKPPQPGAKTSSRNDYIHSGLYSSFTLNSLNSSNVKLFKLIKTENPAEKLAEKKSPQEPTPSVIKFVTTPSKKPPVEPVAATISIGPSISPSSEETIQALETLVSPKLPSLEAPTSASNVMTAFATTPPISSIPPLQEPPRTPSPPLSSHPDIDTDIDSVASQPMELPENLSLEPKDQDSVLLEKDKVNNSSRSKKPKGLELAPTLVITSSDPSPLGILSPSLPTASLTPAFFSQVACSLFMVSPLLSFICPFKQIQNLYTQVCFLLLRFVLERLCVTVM
# In short: as §1
# ETV2 = target: T4, ETV2 (Homo sapiens, UniProt O00321 1-342); conditions: protein: recombinant; tags: N-terminal GST; dsDNA, one strand shown
# T4 sequence: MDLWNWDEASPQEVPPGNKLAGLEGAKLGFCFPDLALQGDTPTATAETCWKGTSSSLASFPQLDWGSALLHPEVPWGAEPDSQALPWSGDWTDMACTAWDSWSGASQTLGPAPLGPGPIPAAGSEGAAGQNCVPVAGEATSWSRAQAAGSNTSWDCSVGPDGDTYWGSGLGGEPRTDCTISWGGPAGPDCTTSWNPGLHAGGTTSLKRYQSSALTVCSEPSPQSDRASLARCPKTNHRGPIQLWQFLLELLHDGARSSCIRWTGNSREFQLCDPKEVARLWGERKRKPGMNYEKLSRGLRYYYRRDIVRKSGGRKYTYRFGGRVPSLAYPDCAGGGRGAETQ
# In short: as §1
# ELF3 = target: T5, ELF3 (Homo sapiens, UniProt P78545 1-371); conditions: protein: recombinant; tags: N-terminal GST; dsDNA, one strand shown
# T5 sequence: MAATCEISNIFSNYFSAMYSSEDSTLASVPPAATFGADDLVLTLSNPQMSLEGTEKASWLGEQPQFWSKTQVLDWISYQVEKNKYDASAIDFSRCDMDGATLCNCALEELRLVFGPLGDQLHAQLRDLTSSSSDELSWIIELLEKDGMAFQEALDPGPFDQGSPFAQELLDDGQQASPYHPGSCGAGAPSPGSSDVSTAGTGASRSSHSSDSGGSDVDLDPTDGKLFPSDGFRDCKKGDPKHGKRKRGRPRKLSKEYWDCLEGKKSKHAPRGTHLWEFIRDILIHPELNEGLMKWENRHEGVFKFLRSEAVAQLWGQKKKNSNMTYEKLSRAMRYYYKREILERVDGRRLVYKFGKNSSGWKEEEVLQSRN
# In short: as §1
# ETV1 = ETV1 (Homo sapiens, UniProt P50549 1-477); conditions: protein: recombinant; tags: N-terminal GST; dsDNA, one strand shown
# ETV1, sequence (P50549 whole entry): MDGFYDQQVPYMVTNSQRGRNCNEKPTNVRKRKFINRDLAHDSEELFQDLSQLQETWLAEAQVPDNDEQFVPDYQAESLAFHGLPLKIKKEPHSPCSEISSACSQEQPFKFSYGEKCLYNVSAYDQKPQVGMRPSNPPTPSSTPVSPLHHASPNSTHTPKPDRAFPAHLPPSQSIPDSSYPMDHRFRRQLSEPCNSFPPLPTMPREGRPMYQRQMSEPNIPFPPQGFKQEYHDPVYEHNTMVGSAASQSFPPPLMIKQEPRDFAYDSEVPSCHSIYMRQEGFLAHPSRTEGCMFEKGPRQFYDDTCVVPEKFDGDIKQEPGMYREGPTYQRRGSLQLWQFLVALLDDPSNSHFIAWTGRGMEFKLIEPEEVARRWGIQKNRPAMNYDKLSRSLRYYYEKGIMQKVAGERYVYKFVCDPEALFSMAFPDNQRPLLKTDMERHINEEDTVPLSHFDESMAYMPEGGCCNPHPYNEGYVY
# In short: as §1
# ERF = target: T6, ERF (Homo sapiens, UniProt P50548 1-548); conditions: protein: recombinant; tags: N-terminal GST; dsDNA, one strand shown
# T6 sequence: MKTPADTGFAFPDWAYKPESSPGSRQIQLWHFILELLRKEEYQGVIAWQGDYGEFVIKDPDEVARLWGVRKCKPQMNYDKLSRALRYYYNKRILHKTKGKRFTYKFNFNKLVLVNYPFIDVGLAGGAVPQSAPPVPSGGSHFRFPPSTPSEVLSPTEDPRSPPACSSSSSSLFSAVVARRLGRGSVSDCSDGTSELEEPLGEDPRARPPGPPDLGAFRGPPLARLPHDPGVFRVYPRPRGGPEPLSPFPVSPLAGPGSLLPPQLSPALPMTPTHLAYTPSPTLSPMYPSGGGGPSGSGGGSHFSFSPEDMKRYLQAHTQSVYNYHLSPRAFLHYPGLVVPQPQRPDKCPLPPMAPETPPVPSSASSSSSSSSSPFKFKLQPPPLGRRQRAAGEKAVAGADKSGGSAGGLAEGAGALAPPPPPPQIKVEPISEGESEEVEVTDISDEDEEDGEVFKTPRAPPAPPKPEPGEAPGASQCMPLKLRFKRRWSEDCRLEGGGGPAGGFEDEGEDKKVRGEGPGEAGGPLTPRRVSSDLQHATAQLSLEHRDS
# In short: as §1
# ETV3L = target: T7, ETV3L (Homo sapiens, UniProt Q6ZN32 1-361); conditions: protein: recombinant; tags: N-terminal GST; dsDNA, one strand shown
# T7 sequence: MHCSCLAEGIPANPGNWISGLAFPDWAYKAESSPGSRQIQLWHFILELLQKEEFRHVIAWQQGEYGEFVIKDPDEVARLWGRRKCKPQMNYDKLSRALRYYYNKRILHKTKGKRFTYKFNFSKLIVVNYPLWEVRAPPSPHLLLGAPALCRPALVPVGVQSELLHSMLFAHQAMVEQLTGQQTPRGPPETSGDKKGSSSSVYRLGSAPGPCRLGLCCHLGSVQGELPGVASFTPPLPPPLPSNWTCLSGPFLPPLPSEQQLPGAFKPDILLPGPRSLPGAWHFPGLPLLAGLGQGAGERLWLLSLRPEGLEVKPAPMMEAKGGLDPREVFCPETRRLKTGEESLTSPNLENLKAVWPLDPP
# In short: as §1
# ETS2 = target: T8, ETS2 (Homo sapiens, UniProt P15036 1-469); conditions: protein: recombinant; tags: N-terminal GST; dsDNA, one strand shown
# T8 sequence: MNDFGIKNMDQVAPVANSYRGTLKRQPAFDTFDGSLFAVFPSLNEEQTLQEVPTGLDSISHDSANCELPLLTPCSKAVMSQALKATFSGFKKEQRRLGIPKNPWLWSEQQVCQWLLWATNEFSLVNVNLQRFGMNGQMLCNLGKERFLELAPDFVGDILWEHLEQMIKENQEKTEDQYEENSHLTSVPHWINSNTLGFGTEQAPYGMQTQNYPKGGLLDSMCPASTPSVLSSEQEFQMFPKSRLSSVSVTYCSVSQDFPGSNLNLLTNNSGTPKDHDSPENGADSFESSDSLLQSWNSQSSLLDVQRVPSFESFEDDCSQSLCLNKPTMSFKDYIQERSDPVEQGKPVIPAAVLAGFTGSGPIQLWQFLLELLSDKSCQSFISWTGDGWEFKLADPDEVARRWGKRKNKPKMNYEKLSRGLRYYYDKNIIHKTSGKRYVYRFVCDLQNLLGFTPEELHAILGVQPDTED
# In short: as §1
# SPDEF = target: T9, SPDEF (Homo sapiens, UniProt O95238 1-335); conditions: protein: recombinant; tags: N-terminal GST; dsDNA, one strand shown
# T9 sequence: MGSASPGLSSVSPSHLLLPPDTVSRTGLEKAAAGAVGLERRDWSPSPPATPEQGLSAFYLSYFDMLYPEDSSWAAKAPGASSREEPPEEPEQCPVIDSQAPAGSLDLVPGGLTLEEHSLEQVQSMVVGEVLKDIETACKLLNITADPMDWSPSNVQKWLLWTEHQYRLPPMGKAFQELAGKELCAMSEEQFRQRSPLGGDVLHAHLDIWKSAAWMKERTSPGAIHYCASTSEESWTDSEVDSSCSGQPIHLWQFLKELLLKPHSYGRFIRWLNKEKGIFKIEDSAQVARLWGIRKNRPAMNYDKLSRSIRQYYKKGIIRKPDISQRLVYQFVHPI
# In short: as §1
# ELF5 = target: T10, ELF5 (Homo sapiens, UniProt Q9UKW6-2 1-255); conditions: protein: recombinant; tags: N-terminal GST; dsDNA, one strand shown
# T10 sequence: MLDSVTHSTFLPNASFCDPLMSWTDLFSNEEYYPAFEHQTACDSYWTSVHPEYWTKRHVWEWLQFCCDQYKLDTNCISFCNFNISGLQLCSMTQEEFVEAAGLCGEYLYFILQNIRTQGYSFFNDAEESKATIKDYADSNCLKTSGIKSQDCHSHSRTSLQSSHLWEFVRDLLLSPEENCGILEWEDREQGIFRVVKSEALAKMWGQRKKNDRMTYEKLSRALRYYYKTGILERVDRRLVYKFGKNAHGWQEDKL
# In short: as §1
# ETV3 = target: T11, ETV3 (Homo sapiens, UniProt P41162-2 1-143); conditions: protein: recombinant; tags: N-terminal GST; dsDNA, one strand shown
# T11 sequence: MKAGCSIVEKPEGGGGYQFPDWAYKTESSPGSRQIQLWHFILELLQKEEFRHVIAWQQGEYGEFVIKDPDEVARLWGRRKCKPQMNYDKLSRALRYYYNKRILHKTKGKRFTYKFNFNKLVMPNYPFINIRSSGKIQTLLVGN
# In short: as §1
# ETV6 = ETV6 (Homo sapiens, UniProt P41212 1-452); conditions: protein: recombinant; tags: N-terminal GST; dsDNA, one strand shown
# ETV6, sequence (P41212 whole entry): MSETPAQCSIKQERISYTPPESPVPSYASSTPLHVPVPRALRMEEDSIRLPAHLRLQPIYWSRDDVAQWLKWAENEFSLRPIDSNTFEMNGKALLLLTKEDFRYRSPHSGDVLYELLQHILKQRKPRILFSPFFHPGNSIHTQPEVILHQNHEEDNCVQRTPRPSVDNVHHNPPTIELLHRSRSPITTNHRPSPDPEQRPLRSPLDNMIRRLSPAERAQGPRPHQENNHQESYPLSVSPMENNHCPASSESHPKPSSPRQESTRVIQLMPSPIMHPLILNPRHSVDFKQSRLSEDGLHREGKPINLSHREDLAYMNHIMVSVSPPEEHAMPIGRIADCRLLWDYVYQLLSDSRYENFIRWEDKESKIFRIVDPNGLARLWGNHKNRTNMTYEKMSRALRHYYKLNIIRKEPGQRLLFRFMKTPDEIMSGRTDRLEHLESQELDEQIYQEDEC
# In short: as §1
sequence,measurement,setting,value
ATGCTG,binding signal,FEV,"1.06 fold enrichment (6-mer frequency, TF over GST control)"
same,binding signal,ETV5,"1.13 fold enrichment (6-mer frequency, TF over GST control)"
same,binding signal,HSF1,"1.02 fold enrichment (6-mer frequency, TF over GST control)"
same,binding signal,SPIC,"1.14 fold enrichment (6-mer frequency, TF over GST control)"
same,binding signal,ELF4,"1.06 fold enrichment (6-mer frequency, TF over GST control)"
same,binding signal,ELK4,"1.26 fold enrichment (6-mer frequency, TF over GST control)"
same,binding signal,ETV2,"1.19 fold enrichment (6-mer frequency, TF over GST control)"
same,binding signal,ELF3,"1.26 fold enrichment (6-mer frequency, TF over GST control)"
same,binding signal,ETV1,"1.06 fold enrichment (6-mer frequency, TF over GST control)"
same,binding signal,ERF,"1.16 fold enrichment (6-mer frequency, TF over GST control)"
same,binding signal,ETV3L,"1.13 fold enrichment (6-mer frequency, TF over GST control)"
same,binding signal,ETS2,"1.18 fold enrichment (6-mer frequency, TF over GST control)"
same,binding signal,SPDEF,"1.11 fold enrichment (6-mer frequency, TF over GST control)"
same,binding signal,ELF5,"1 fold enrichment (6-mer frequency, TF over GST control)"
same,binding signal,ETV3,"1.09 fold enrichment (6-mer frequency, TF over GST control)"
same,binding signal,ETV6,"1.08 fold enrichment (6-mer frequency, TF over GST control)"
